# Hits are enriched below; roughly 21% of the tested compounds scored in any of these assays.
# CHX counter: counter-screen hit for Shiga toxin inhibitors, cycloheximide; cell reporter, cycloheximide protein synthesis inhibition counterscreen; max response, %; actives 12% (n = 300,000); in the data active = max response mostly above about 13%, no sharp cut-off; inactive = mostly below about 14%; note: read at 38.3 µM for the half of the compounds with a filed dose; 0% is about no effect
# NS1 function inh: inhibitors of influenza NS1 protein function; Potency, µM (titrated, usually from 46.1 µM), for the others: at the top dose activity, positive = more growth; actives 0.4% (n = 270,000); calls by dose curve; note: potency is the fitted concentration of half-maximal effect; actives are rising curves; nearly all actives have a fitted effect of over 50% in size
#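 In this qHTS, NS1 from influenza A is expressed in budding yeast, where it slows growth. Cells are switched from glucose to 2% galactose medium (pH 6.0, -URA), treated with compound, and growth recovery is read at OD600.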
# Shiga toxin inh: Shiga toxin inhibition | inhibition, % at 38.7 µM | actives 9.2% (n = 290,000) | Vero cells, Shiga toxin protein synthesis inhibition reporter | AID 2315; in the data active = inhibition mostly above about 28%, no sharp cut-off; inactive = mostly below about 43%; note: 0% is about no effect
# FBPA Giardia inh: blocks Giardia fructose-bisphosphate aldolase activity | AID 2451 | actives 0.71% (n = 290,000) | purified Giardia FBPA | A8B2U2 | Potency, µM (highest dose often 59.6 µM), for inactives: at the highest dose activity, negative = inhibition, actives largely listed as inhibitors; note: potency is the fitted concentration of half-maximal effect; % is set by controls: 0 for no effect and ±100 for the full control effect; nearly all actives have a fitted effect of over 55% in size
# Target sequence (A8B2U2 whole entry, looked up): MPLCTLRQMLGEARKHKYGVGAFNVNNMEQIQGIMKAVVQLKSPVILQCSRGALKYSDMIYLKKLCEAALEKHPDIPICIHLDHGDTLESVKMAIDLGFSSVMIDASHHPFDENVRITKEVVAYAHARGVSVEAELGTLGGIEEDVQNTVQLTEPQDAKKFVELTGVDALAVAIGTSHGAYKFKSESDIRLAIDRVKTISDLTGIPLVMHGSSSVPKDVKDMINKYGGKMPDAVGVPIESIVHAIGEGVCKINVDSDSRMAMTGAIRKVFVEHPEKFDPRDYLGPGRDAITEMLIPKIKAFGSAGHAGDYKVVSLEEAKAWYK
#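 Giardia FBPA (40 nM reagent) was preincubated 10 min at RT with compound (up to 57.5 uM final), then substrate plus GAPDH/TPI/NAD/arsenate coupling system with diaphorase/resazurin was added; resorufin fluorescence (525/598 nm) was read after 20 min.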
# Pf growth 96h: P. falciparum growth inhibition at 96 hours; actives 6.9% (n = 320,000); AID 504834; Potency, µM (top dose mostly 28.7 µM), for the others: at the top dose activity change, negative = inhibition, hits mostly inhibitors; P. falciparum luciferase reporter growth, 96 h; note: potency is the fitted concentration of half-maximal effect; % is set by controls: 0 for no effect and ±100 for the full control effect
#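 Two-generation exposure (96 h) targets delayed-death phenotype. Reporter parasites carrying integrated firefly luciferase, in red cells at 2% hematocrit and 0.05% parasitemia final, kept at 37 C, 5% CO2; luminescence loss indicates inhibition.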
# Pf growth 48h: P. falciparum growth inhibition at 48 hours (one generation) | P. falciparum luciferase growth in erythrocytes, 48 h | Potency, µM (top dose mostly 28.7 µM), without a hit: at the highest dose activity change, negative = inhibition, actives largely listed as inhibitors | actives 5.9% (n = 310,000); note: potency is the fitted concentration of half-maximal effect; % is set by controls: 0 for no effect and ±100 for the full control effect
#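 Read-out is firefly luciferase luminescence from an integrated reporter in P. falciparum, so falling signal marks reduced parasite growth. Infected erythrocytes were at 2% hematocrit and 0.1% parasitemia (final) in Albumax-supplemented RPMI 1640.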
# Active calls of the source: *; i = inactive; ? = inconclusive; . = not tested or not shown; [ ] = another dose, or the depositor's remark. Unless noted, calls come from the whole dose curve; as a rule, active = well fitted curve in the direction sought with a large enough effect; inconclusive = small, poorly fitted or top-dose-only effect, or another doubt; inactive = no such curve, though single readings can be large; an effect the other way counts as inactive or inconclusive.
SMILES,CHX counter,NS1 function inh,Shiga toxin inh,FBPA Giardia inh,Pf growth 96h,Pf growth 48h
O=C(NCc1cc2ccccc2[nH]1)c1ccccc1F,38*,20%,.,17%,?,77%
O=C(O)c1cccc(-c2ccc(/C=c3/sc4nc5ccccc5n4c3=O)o2)c1,44*,8%,70*,-1%,30%,66%
O=c1sc2ccccc2n1COc1ccccc1,15,2%,48,7%,-3%,-6%
O=C1C=C(c2ccc(F)cc2OCc2ccccc2)C[C@@H](c2ccc(Cl)cc2)C1,.,.,.,.,31%,?
CC(=O)Nc1ccc(/C=C/c2nc(-c3ccccc3O)n[nH]2)cc1,48*,7%,57*,-15%,50%,8%
CCn1ncc(Br)c1C(=O)Nc1cc(C)on1,-2,19%,4,4%,3%,-2%
O=C(CN1CCCCC1)Nc1ccc(NC(=O)c2ccccc2Cl)cc1Cl,-1,-12%,7,-9%,15µM*,-9%
O=C(CCSCc1ccc(Cl)cc1)NCCc1ccccc1,-2,-17%,-9,3%,-27%,6%
CCCn1ncc(CN2CCC(CO)(Cc3ccc(OC)cc3)CC2)c1C,9,-1%,7,2%,0.37µM*,-3%
CCC(C)NC(=O)C1CCCN(c2nc(C)cc(OC)n2)C1 (stereo unspecified),-5,-4%,22,5%,44%,-27%
CCOC(=O)c1[nH]c(C)c(C(=O)NC2CCCCC2)c1C,-1,-7%,-8,2%,9.3µM*,.
CCCCCCCNC(=O)C1(CC2CC(c3ccccc3)=NO2)CCN(C(=O)OC(C)(C)C)CC1 (stereo unspecified),.,.,.,.,6.6µM*,2.9µM*
COCCCn1c(=S)[nH]c2ncccc2c1=O,-2,-5%,-5,-20%,?,13%
Cc1ccc(C)c(NC(=O)CN(C)S(=O)(=O)c2cccc3cccnc23)c1,-2,1%,-10,4%,0%,-2%
COc1ccccc1C(=O)Nc1nsc(-c2ccccc2)n1,49*,-59%,79*,-9%,-1%,-7%
CC(NC(=O)c1cc([N+](=O)[O-])cc([N+](=O)[O-])c1)c1ccc(-n2ccnc2)cc1 (stereo unspecified),-1,?,-10,.,0.93µM*,1.5µM*
OC1CCCN(CC(O)COc2ccc(-c3ccccc3)cc2)C1 (stereo unspecified),23*,2%,54*,5%,-26%,8%
Cc1nc(NC2CCCCC2)c2nc(-c3ccccc3)n(C(C)CN(C)C)c2n1 (stereo unspecified),.,.,.,0%,.,.
Cc1ccc(-n2nnnc2SCC(=O)N2CCc3ccccc3C2)cc1,7,-68%,-4,-24%,1%,-12%
CCC(=O)NC(=S)Nc1cccc(NC(=O)CC)c1,-3,-10%,9,0%,0%,-3%
Cc1noc(C)c1C(=O)N(CC(=O)Nc1ccccc1Br)Cc1ccco1,.,.,.,.,-9%,5%
O=[N+]([O-])c1ccccc1S(=O)(=O)N1CCCC(C(F)(F)F)C1 (stereo unspecified),1,-4%,-4,0%,0.83µM*,8%
O=C(CCn1cnnn1)Nc1ccc(F)cc1,26*,6%,66*,2%,1%,96%
CCCCn1c(N)c(N(C)C(=O)c2ccc(OCC3CCCO3)cc2)c(=O)[nH]c1=O (stereo unspecified),.,.,.,.,-22%,-16%
CC(=O)Nc1nc(-c2ccc3c(c2)CCN3S(C)(=O)=O)cs1,18*,5%,67*,-20%,27%,-23%
SMILES,CHX counter,NS1 function inh,Shiga toxin inh,FBPA Giardia inh,Pf growth 96h,Pf growth 48h
O=C(O)c1cc(Cl)c(Cl)cc1C(=O)N(Cc1ccccc1)Cc1ccccc1,-3,0%,.,3%,9%,12%
COc1ccc2c(=O)c(OC)c(-c3ccccc3)oc2c1,.,.,.,12%,.,.
CSCCC(NC(=O)COc1ccccc1)C(=O)NCC1COc2ccccc2O1 (stereo unspecified),-2,-20%,-12,.,-24%,-11%
CCCC(C)c1nnc(NC(=O)COc2ccc3c(c2)OCO3)s1 (stereo unspecified),-4,13%,2,-16%,?,5%
CC(=O)c1ccc(Oc2cc(C(F)(F)F)cnc2C(N)=O)cc1,-7,.,-18,1%,?,13%
O=C(N=Nc1c(O)[nH]c2ccccc12)c1cccs1,39*,.,107*,-13%,-24%,i
Cc1ccc(C)c(/C=C(\C(=O)O)c2ccc(S(=O)(=O)N3CCCCC3)s2)c1,4,.,9,6%,8%,-8%
Cc1ccc(CC(CC(=O)O)C(=O)NCc2ccccc2)cc1 (stereo unspecified),-4,4%,-6,4%,-15%,6%
Cc1ccc(C)c(N2CCN(C(=O)c3ccc(CS(=O)(=O)c4ccccc4C)o3)CC2)c1,-1,8%,-9,1%,?,?
COCCCNC(=O)CNC(=O)c1nn(-c2ccc(OC)c(Cl)c2)c(=O)c2ccccc12,-1,-2%,-5,-6%,0%,.
CCOc1cc(C(=O)Nc2cc3c(cc2N2CCOCC2)n(C)c(=O)n3C)cc(OCC)c1OCC,1,11%,-8,-7%,8.3µM*,-16%
O=C(CSc1nnc2ccccn12)NNC(=O)c1ccc(Cl)cc1,-3,3%,-4,3%,8%,-14%
Cc1cc(C)c(NC(=O)CN2C(=O)NC3(CCCc4ccccc43)C2=O)c(Cl)c1 (stereo unspecified),.,.,.,.,-27%,?
COc1ccc(COC(=O)c2cc(S(=O)(=O)N3CCCCC3)ccc2N2CCOCC2)cc1,.,.,.,.,21%,3%
CCNc1nc2cccnc2s1,26*,5%,38,0%,41%,36%
CCOC(=O)c1sc(N/N=C/c2ccc(N(C)C)cc2)nc1C,6,13%,9,17%,?,-22%
CCOC(=O)CCN1C(=O)[C@H]2[C@H]3[C@H](O)[C@H](O)C/C(=N/O[C@@H]4O[C@@H](COC(C)=O)[C@@H](OC(C)=O)[C@@H](OC(C)=O)[C@H]4OC(C)=O)[C@@H]3CC[C@@H]2C1=O,.,.,.,0%[12.9 µM],.,.
O=C(COc1ccc(Cl)cc1Cl)N/N=C/CCc1ccccc1,-2,17%,-14,-5%,86%,10%

# Screening data: PubChem BioAssay, National Center for Advancing Translational Sciences (NCATS)
